Assay results: PubChem BioAssay (NCI)
The panel holds about 83,000 compounds, 20% with a hit somewhere; the sample as a whole holds those more often.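 48-hour exposure, single concentration, 96-well plates; percent growth endpoint where 0 means no net growth. Active: below 10.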 Values without a mark were called inactive. The source made the active and inactive calls.

test system: SNB-19 CNS; test: NCI-60 one-dose screen, 48 h (100 = growth as untreated, 0 = no growth, -100 = all killed); conditions: 10 µM unless noted

Question: Which growth does the source give for `COC(=O)/C(=C\c1c(-c2ccccc2)[nH]c2ccccc12)S(C)(=O)=O` here?
Answer: The growth was 37.6%.

Question: With `O=C(NN1C(=O)CSC1c1ccc(Cl)cc1)c1[nH]c2ccc(F)cc2c1-c1ccccc1` (stereo not given) as the compound, how does the growth read?
Answer: Its growth is 64.2%.

Question: With `CC(=O)n1cc(-c2c[nH]c3ccccc23)c(-c2ccc(Cl)cc2)n1` as the compound, how does the growth read?
Answer: Its growth is 112%.

Question: For `O=C(N/N=C/c1ccccc1Cl)C(=O)Nc1cccc(C(F)(F)F)c1`, which growth is on record?
Answer: Its growth is 94.1%.

Question: `COc1cccc2cc(N(C)c3nc(C)nc4ccsc34)ccc12` was tested. Which growth did it give?
Answer: The growth was 24.1%.

Question: Which growth does the source give for `O=C(Cn1cc(COc2ncnc3c2cnn3-c2ccccc2)nn1)Nc1cccc2ccccc12` here?
Answer: Its growth is 88.4%.

Question: Which growth does the source give for `CCC1=C[C@]2(C3CC(=O)N(c4ccccc4)C3=O)CC(C(C)(C)C)C[C@@H]2[C@@H]2C(=O)N(c3ccccc3)C(=O)[C@H]12` (stereo not given in full) here?
Answer: The growth was 86.2%.

Question: For `CCCN1CCN(c2ccc3nc(-c4ccc5nc(-c6cc(OC)ccc6OC)[nH]c5c4)[nH]c3c2)CC1`, which growth is on record?
Answer: The growth was 115%.

Question: With `COc1ccc2c(c1)C=C1CSCC3=Cc4cc(OC)ccc4OC13O2` as the compound, how does the growth read?
Answer: The growth was 28.9%.

Question: `COc1ccc(-c2nc(-c3ccccn3)c(-c3ccccn3)n2CC(C)C)cc1OC1CCCC1` was tested. Which growth did it give?
Answer: The growth was 24.2%.

Question: With `CCN1C(=O)N(CC)C2C1NC(=S)N2/N=C/C=C/c1ccccc1OC` (stereo not given) as the compound, how does the growth read?
Answer: Its growth is 26.5%.

Question: How did the growth turn out when `O=C(c1nc2ccccc2[nH]1)C1C(c2ccc([N+](=O)[O-])cc2)C2CC3CCCCC3N2[C@@]12C(=O)Nc1cc(Cl)ccc12` (stereo not given in full) was run?
Answer: Its growth is 27.5%.

Question: For `COc1cc(-c2c3c(c(Br)n2Cc2ccccc2)-c2nc(N)sc2CC3)cc(OC)c1OC`, which growth is on record?
Answer: The growth was 88.2%.

Question: How did the growth turn out when `Cn1c(C(=O)c2cccc3ccccc23)nc2ccccc21` was run?
Answer: The growth was 10.3%.

Question: How did the growth turn out when `C1=CC2(C=C1)OC21CCC2(C=CC3(C2)OC3C2CCCCC2)CC1` (stereo not given) was run?
Answer: The growth was 104%.

Question: `O=C1/C=C/[C@@H](O)[C@@H]2C[C@@H](O)C[C@H]2/C=C/CCCCO1` was tested. Which growth did it give?
Answer: The growth was 28.7%.

Question: With `CS(=O)(=O)Nc1ccc(C(=O)NC(C(=O)NO)c2ccc(-c3cccc(F)c3)cc2)cc1` (stereo not given) as the compound, how does the growth read?
Answer: Its growth is 45.2%.

Question: Which growth does the source give for `CCN1CCN(c2cc(C)c3cc(NC(=O)c4ccc(OC)c(OC)c4)ccc3n2)CC1` here?
Answer: The growth was 58.1%.

Question: For `Cc1ccc(OCCCCCCNCCO)c(C)c1`, which growth is on record?
Answer: The growth was 14.5%.

Question: Which growth does the source give for `CCOc1ccc2nc(C)cc(Nc3ccc(Br)cc3)c2c1` here?
Answer: The growth was 101%.

Question: How did the growth turn out when `Cn1c2c(c(=O)[nH]c1=O)NC1=C(C(=O)c3ccccc31)C1(C=C(O)c3ccccc31)N2` (stereo not given) was run?
Answer: Its growth is 114%.

Question: How did the growth turn out when `CC(C)(C)c1ccc(C2CC(=O)C3=C(C2)Nc2ccccc2N(C(=O)c2ccccc2Cl)C3c2ccc(F)cc2)cc1` (stereo not given) was run?
Answer: Its growth is 9.35% (active).

Question: With `Oc1ccc(-c2nc(-c3ccc4oc5ccc(-c6[nH]c(-c7ccc(O)cc7)nc6-c6ccccc6)cc5c4c3)c(-c3ccccc3)[nH]2)cc1` as the compound, how does the growth read?
Answer: Its growth is 63.5%.

Question: For `CN(CCc1ccccc1)C(=S)N(C(=O)c1ccc([N+](=O)[O-])cc1)c1ccc(Cl)cc1`, which growth is on record?
Answer: The growth was 101%.

Question: How did the growth turn out when `Nc1no[n+]([O-])c1-c1nnc2c(n1)-c1ccccc1C2=O` was run?
Answer: The growth was 84.5%.
